Sampled rows, rich in hits. Any-hit rate of the full collection: about 22%.
CYP2C9 activ: activators of human CYP2C9. P11712. recombinant CYP2C9, luciferin-H conversion, luminescence; hits give high values; factor 1 = untreated enzyme, 0 = blocked. activation factor at 5 µM. 96,000 compounds, 1.4% hits;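 active means activation factor of 2 or more for CYP2C9 at a 5 µM dose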
CYP2C9 inhib: inhibitors of human CYP2C9. inhibition, % at 5 µM. 96,000 compounds, 20% hits. CYP2C9 Supersomes, luciferin-H conversion, luminescence. AID 777;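 active means blocking of liver enzyme CYP2C9 beyond about 50% at 5 µM, limit read from the data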
CYP2C19 act: activators of human cytochrome P450 2C19. P33261. recombinant CYP2C19, luciferin-H EGE luminescence; hits give high values; 0 = fully inhibited enzyme, 1 = untreated enzyme. activation factor at 5 µM. 96,000 tested, under 10 active;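 active means activation factor of at least 2 at 5 µM in the primary screen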
Target sequence (P33261 whole entry, looked up): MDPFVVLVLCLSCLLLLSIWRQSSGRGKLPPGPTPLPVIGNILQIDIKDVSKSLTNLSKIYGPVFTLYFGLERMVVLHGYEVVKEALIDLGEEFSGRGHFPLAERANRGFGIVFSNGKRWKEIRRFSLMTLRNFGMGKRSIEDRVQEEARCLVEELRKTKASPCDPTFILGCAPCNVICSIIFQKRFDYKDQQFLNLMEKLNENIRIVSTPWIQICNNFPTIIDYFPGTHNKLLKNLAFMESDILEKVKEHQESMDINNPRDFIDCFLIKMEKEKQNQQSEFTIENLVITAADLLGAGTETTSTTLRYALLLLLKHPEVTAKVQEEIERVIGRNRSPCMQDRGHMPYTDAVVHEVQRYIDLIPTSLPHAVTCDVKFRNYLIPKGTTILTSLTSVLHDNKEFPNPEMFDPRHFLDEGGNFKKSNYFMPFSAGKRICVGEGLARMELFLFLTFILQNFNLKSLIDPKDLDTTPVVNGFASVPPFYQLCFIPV
Measles CPE: protection of cells from measles virus; Measles virus-infected cells, CPE protection, absorbance; protection (pct of control), % at 4 µM; 140,000 compounds, 1.5% hits; AID 841; in the data active means protection mostly above about 24%, no sharp cut-off; inactive means mostly below about 26%
CYP2C19 inh: inhibitors of human CYP2C19. P33261. CYP2C19 Supersomes, luciferin-H EGE luminescence, 30 min. inhibition, % at 5 µM. 96,000 compounds, 21% hits. AID 778;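 active means CYP2C19 inhibition above a set limit at 5 µM in the primary screen, cut at about 50% in these data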
Hits are given with their value; . = inactive; / = not tested or not shown.

SMILES	CYP2C9 activ	CYP2C9 inhib	CYP2C19 act	Measles CPE	CYP2C19 inh
COc1cccc(C2CC(c3ccc(Cl)cc3Cl)n3nc(N)nc3N2)c1 (centres undefined)	.	.	.	.	90
Cc1ccc2oc(=O)c3cc(C(=O)NCCN4CCc5ccccc5C4)sc3c2c1	/	/	/	.	/
COc1cc(NC(=S)Nc2cccnc2)cc(OC)c1	/	/	/	.	/
CCOC(=O)c1c(C)[nH]c(C)c1C(=O)COC(=O)CCOc1ccccc1OC	.	83	.	.	77
CCOc1ccc2nc(SC(C)C(N)=O)[nH]c2c1 (centres undefined)	.	.	.	.	.
S=C(Nc1ccccc1)Nc1cc(Cl)ccc1Oc1ccccc1	.	95	.	33	96
COc1ccc2c(c1)OC13CCCCC1C2C(C(=O)c1ccccc1)C(=O)N3 (centres undefined)	.	.	.	.	.
C/C(=N\NC(=O)Cn1nc(C)c(Br)c1C)c1cccs1	/	/	/	.	/
CC(=O)Nc1nc2ccccc2n1Cc1ccccc1C	.	.	.	.	82
COc1ccc(/C=N/NC(=O)C(=O)N2CCN(c3ccccc3OC)CC2)cc1	.	.	.	.	.
Cc1ccc(CN2C(=O)c3ccccc3C2C(=O)NCc2cccnc2)cc1 (centres undefined)	.	50.9	.	.	71.4
CC(C)(C)C(=O)N=C1SC2CS(=O)(=O)CC2N1c1ccc2c(c1)OCO2 (centres undefined)	.	63.2	.	.	56.7
CCOC(=O)c1ccc(NS(=O)(=O)c2cc(-c3nnnn3C(C)C)ccc2OC)cc1	.	91	.	.	90
COc1cc(S(=O)(=O)Nc2ccccn2)ccc1F	2.1	.	.	.	.
O=S(=O)(NCCSc1ccccc1)c1ccc2c(c1)OCCO2	.	.	.	.	87
C=CCn1c(SCC(N)=O)nnc1-c1ccccc1O	.	.	.	.	.
O=C1NC(=O)C2(COC3(CCCC3)OC2)S1	.	.	.	.	.
CCOC(=O)C1=NN(C(C)=O)C2(CC(=O)N(c3ccc(C)c(C)c3)C2=O)C1 (centres undefined)	/	/	/	.	/
CC(=O)Nc1nc2ccccc2n1CCOc1ccccc1Cl	.	.	.	.	60
c1ccc(Cn2nnc3c(N4CCN(Cc5ccc6c(c5)OCO6)CC4)ncnc32)cc1	.	85	.	.	84
Cc1nc(NCCCn2ccnc2)c2oc3ccccc3c2n1	.	96	.	.	85
O=C1C2C(C(=O)N1/N=C/c1ccc(N3CCCCC3)o1)C1C=CC2C12CC2 (centres undefined)	/	/	/	.	/
Cn1nc(C(F)(F)F)c(/C=N/OCc2c(Cl)cccc2Cl)c1Cl	.	80	.	.	52
CCOc1cccc(CN2CCN(c3cccc(C(F)(F)F)c3)CC2)c1O	.	64.6	.	.	93.4
COc1cc(C2C(C#N)=C(N)N(Nc3ccccc3)C3=C2C(=O)CC(C)(C)C3)ccc1OCc1ccccc1 (centres undefined)	.	79	.	.	.
SMILES	CYP2C9 activ	CYP2C9 inhib	CYP2C19 act	Measles CPE	CYP2C19 inh
CCc1ccc(/C=C2\Oc3cc(OC(=O)N4CCOCC4)ccc3C2=O)cc1	/	/	/	.	/
O=C(CN1CCN(C/C=C/c2ccccc2)CC1)Nc1cc([N+](=O)[O-])ccc1Cl	/	/	/	.	/
CCNC(=O)CC1SC(=Nc2cccc(Cl)c2C)N(C)C1=O (centres undefined)	/	/	/	.	/
CCCNC(=O)c1cc(-c2ccc(OC)cc2)n(CCCOC)c1C	/	/	/	.	/
COc1ccc(NC(=S)Nc2cccc(S(=O)(=O)N3CCCCC3)c2)cc1	/	/	/	.	/
COc1ccc(N(C)S(=O)(=O)c2cccc(C(=O)Nc3ccc(OC)nc3)c2)cc1	/	/	/	.	/
Cc1ccc2oc(=O)c3cc(C(=O)NCc4ccco4)sc3c2c1	2.1	.	.	.	.
CC1CN(C(=O)c2ccccc2)c2ccccc2NC1=O (centres undefined)	/	/	/	.	/

High-throughput results from PubChem.
